High-throughput results (PubChem)
A selection: hits, their analogues and other compounds. The true share with any hit is near 19%.
DT40 TDP1 CPT = growth inhibition of DT40 Tdp1-/-;hTDP1 cells with camptothecin (screen for TDP1 inhibitors). hit rate 12% among 420,000. Potency, µM (titrated, usually from 46.2 µM), without a hit: top-dose activity change, negative = growth inhibition, hits mostly inhibitors. chicken DT40 Tdp1-/-;hTDP1 cells + 20 nM CPT, ATP luminescence, 48 h. AID 686979; also: potency is read from the fitted curve at half-maximal effect; nearly all actives have a fitted effect of over 55% in size
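Chicken DT40 Tdp1-/- cells stably complemented with human TDP1 were seeded at 400 cells/well in medium containing 20 nM camptothecin, exposed to pin-transferred compounds, and grown at 37 °C for at least 48 hr. Viability was read as ATP luminescence.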
uPA generation = inhibitors of cell surface uPA generation. hit rate 0.31% among 330,000. cell surface uPA generation assay, qHTS. Potency, µM (series often up to 38.3 µM), inactives show at the top dose activity change, negative = inhibition, most hits filed as inhibitors. AID 540303; active = well fitted inhibition curve with a large enough effect; inconclusive = small, poorly fitted or top-dose-only effect; inactive = no such curve, though single readings can be large or run the other way; tested in mouse RAW 264.7 cells; also: potency is read from the fitted curve at half-maximal effect; nearly all actives have a fitted effect of over 55% in size
HT1080NT lethal = kills 2HG-producing HT-1080-NT fibrosarcoma cells. HT-1080-NT fibrosarcoma viability, CellTiter-Glo ATP luminescence, 48 h. Potency, µM (titrated, usually from 46.1 µM), inactives show top-dose activity, negative = less viability, most hits filed as cytotoxic. hit rate 1.6% among 360,000. AID 686970;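 also: NT is the 2HG producing partner of a matched IDH1 knockdown line; potency is read from the fitted curve at half-maximal effect; 0% = DMSO-treated cells and -100% = media-only wells without cells; nearly all actives have a fitted effect of over 55% in size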
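750 cells/well, RPMI + 5% FBS; 2 h settle, compound pin-transfer, 48 h at 37 degrees C. CellTiter-Glo 10 min RT, luminescence. Normalized to DMSO and media-only wells.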
IL-1B inflam inh = inflammasome signaling inhibition, IL-1 beta readout. hit rate 4.7% among 360,000. activity change, % at 57.5 µM. THP-1 LPS/ATP IL-1B secretion, AlphaLISA, 16 h; hits give low values; in the data active = activity change below about -50%; inconclusive = mostly about -30% to -49%
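Secreted IL-1B measured by AlphaLISA bead assay after 16 h compound exposure of THP-1 cells; compounds (final up to 57.5 uM) added 1 h before LPS (250 ng/mL) and ATP (1.25 mM) stimulation; lower signal means less secretion.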
HT1080 IDH1KD tx = HT-1080 IDH1 knockdown cell toxicity (counter line) | HT-1080 IDH1 knockdown viability, ATP luminescence, 48 h | Potency, µM (titrated, usually from 46.1 µM), inactives show at the highest dose activity, negative = toxicity, usual class: cytotoxic | hit rate 2% among 360,000 | AID 686971;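 also: potency is read from the fitted curve at half-maximal effect; 0% = DMSO wells and -100% = cell-free medium wells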
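Cytotoxicity counter-line: IDH1KD HT-1080, 48 h, CellTiter-Glo. Curves classed by r2, magnitude and activity.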
TDP1 cell noCPT = qHTS for Inhibitors of human tyrosyl-DNA phosphodiesterase 1 (TDP1): qHTS in cells in absence of CPT. DT40 Tdp1-/- hTDP1 cells, no CPT, ATP luminescence, 48 h. Potency, µM (doses to about 46.2 µM), for inactives: at the highest dose activity change, negative = growth inhibition, most hits filed as inhibitors. hit rate 15% among 420,000. AID 686978, 2013; also: potency is read from the fitted curve at half-maximal effect; nearly all actives have a fitted effect of over 55% in size
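Stably hTDP1-transfected Tdp1-null chicken DT40 cells were treated with library compounds minus camptothecin and grown for at least 48 hr at 37 °C, after which cellular ATP was quantified by luminescence.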
Starred values were filed as active, the others as inactive; i = inactive; u = inconclusive; x = no result given; [ ] = another dose, or the depositor's remark. Unless noted, calls follow the shape of the dose curve; as a rule, active = well fitted curve in the direction sought with a large enough effect; inconclusive = small, poorly fitted or top-dose-only effect, or another doubt; inactive = no such curve, though single readings can be large; an effect the other way counts as inactive or inconclusive. Unless noted, % is scaled to controls: 0 for no effect and ±100 for the full control effect.

SMILES	DT40 TDP1 CPT	uPA generation	HT1080NT lethal	IL-1B inflam inh	HT1080 IDH1KD tx	TDP1 cell noCPT
N#Cc1ccc(-c2nc3ccc(Br)cn3c2Cc2cccc(F)c2)cc1	u	x	-29%	-25	u	u
CCOc1cc(CN2CCN(CCc3ccccc3)C(CCO)C2)ccc1OC (configuration not stated)	u	-3%	-9%	-69*	-5%	u
CCOc1ccc2[nH]c(=O)c(CN(CCO)C(=O)CC)cc2c1	-6%	0%	5%	8	6%	2%
Cc1ccc(C2=CC(c3ccc(N(C)C)cc3)n3nnnc3N2)cc1 (configuration not stated)	18µM*	u	-20%	11	-15%	21µM*
CC(C)CC(N)c1csc(NC(=O)C(c2ccccc2)c2ccccc2)n1 (configuration not stated)	18µM*	x	7.3µM*	-28	2.9µM*	6.5µM*
Cc1ccc(-n2c(C)cc(/C([O-])=C(/C(=S)Nc3ccc(F)c(Cl)c3)[n+]3ccccc3)c2C)cc1	23µM*	3%	-12%	u	-27%	23µM*
CCCCCCCNC(=O)C1(CC2CC(c3ccc(Cl)cc3)=NO2)CCN(C(=O)C2(C)CC2)CC1 (configuration not stated)	u	-19%	-17%	u	-11%	16µM*
CCOC(=O)[C@]12CCC=C1N(CCC1=CCCCC1)C(=O)[C@H](CC(=O)NCc1ccccc1)C2	u	x	2%	-1	-1%	u
CCOC(=O)c1c(NC(=O)COc2ccc(F)cc2)sc2c1CCC(C)C2 (configuration not stated)	-24%	x	x	x	x	u
CCOC(=O)c1c(NC(=O)CN2C(=O)NC3(CCCCC3C)C2=O)sc(C)c1C (configuration not stated)	21µM*	-6%	-10%	2	-5%	21µM*
CCC(=O)Nc1ccc(S(=O)(=O)N2CCCCC2)cc1OC	-22%	x	4%	25	0%	-15%
CCC1NC(=O)c2cc3ccccc3cc2-n2c1nc1cc(OC)c(OC)cc1c2=O (configuration not stated)	u	x	6%	-11	1%	u
Cc1ccc(-c2nc(CNC(=O)NC3CCCCC3)c(C)o2)cc1	-1%	x	x	x	x	3%
CCOc1ccc(N(CC)S(=O)(=O)c2cc(Br)cc3c2N(C(C)=O)C(C)C3)cc1 (configuration not stated)	21µM*	x	x	x	x	7.3µM*
CCOc1ccc(CN(C)C(=O)CCN2C(=O)c3ccccc3C2=O)cc1OC	10%	-1%	13%	9	1%	-6%
O=C(N/N=C/c1ccc(-c2ccccc2Cl)o1)c1ccccc1	15µM*	-10%	-20%	-19	u	18µM*
CN1CC(=O)N(CC(=O)N2N=C(c3ccc(Cl)cc3)CC2c2ccco2)C1=O (configuration not stated)	u	0%	15%	-4	-1%	u
CC(C)=CCc1c([C@@H]2CCc3ccc(O)cc3O2)cc2c(c1O)OC(C)(C)C=C2	u	10%	1%	-8	-8%	u
COc1ccc(NC(=O)CN2CCCN(Cc3ccc(Cl)cc3)S2(=O)=O)cc1Cl	12µM*	x	x	x	x	10µM*
Cc1ccccc1OCc1occc1C(=O)Nc1cccc(-n2cnnn2)c1	23µM*	-18%	-29%	11	u	18µM*
COc1ccc(CC(=O)n2nc(-c3ccc(Cl)cc3)nc2NCc2ccco2)cc1	u	x	2%[9.24 µM]	15	u	18µM*
CC(C)CN(c1ccccc1)S(=O)(=O)c1nnc(NC(=O)c2ccco2)s1	u	-4%	-4%	-14	-3%	u
CC(OC(=O)Cn1cnc2c1c(=O)n(C)c(=O)n2C)C(=O)NC(C)c1ccc(Cl)cc1Cl (configuration not stated)	u	1%	1%	12	3%	-28%
Clc1cccc(-c2nc3ccc(Br)cn3c2Cc2ccccc2)c1	u	x	-28%	20	-15%	u
C=CCN1c2ccccc2[C@]23C[C@@H](C(=O)OC)N(C(=O)c4ccc(Br)cc4)C2=NC(C(=O)OC)=C(C(=O)OC)[C@H]13	u	5.6µM*	18µM*	36	u	u
SMILES	DT40 TDP1 CPT	uPA generation	HT1080NT lethal	IL-1B inflam inh	HT1080 IDH1KD tx	TDP1 cell noCPT
COc1cccc(CN(C)C(=O)c2ccc(Cl)c(S(=O)(=O)N3CCCCCC3)c2)c1OC	u	-12%	0%	-53*	-10%	u
Cc1ccc(NC(=O)c2ccccc2O)cc1	u	-6%	u	-6	u	u
COc1cc(CC(=O)OCC(=O)NC2CCCC2)cc(OC)c1OC	-7%	9%	8%	6	6%	14%
COc1cccc(OC)c1C(=O)N=c1sc2cc(S(C)(=O)=O)ccc2n1C	-10%	-1%	3%	-5	12%	-18%
O=C(NCCc1ccc(O)c(Br)c1)c1ccc(Br)o1	-13%	x	-1%	0	-2%	-23%
CCCN(CCC)CC(O)Cn1cc(/C=C/C(=O)c2ccc(Br)cc2)c2ccccc21 (configuration not stated)	3.3µM*	x	x	x	x	4.6µM*
Cc1ccc2nc(-c3ccccc3N)[nH]c2c1	-25%	-18%	u	-30	u	u
CC(C)N(Cc1nccn1C)C(=O)c1cc(COc2cccc(C(F)(F)F)c2)on1	16µM*	-5%	0%	0	-18%	13µM*
COc1ccc2nc3n(c(=O)c2c1)-c1cc2ccccc2cc1C(=O)NC3Cc1ccc(O)cc1 (configuration not stated)	u	x	6.5µM*	-23	3.3µM*	18µM*
CCCNC(=O)Nc1cc(OCC)c(N2CCOCC2)cc1OCC	u	-1%	9%	31	10%	18µM*
COc1cc2c(cc1OC)CN(C(=O)CCC(=O)c1ccc(F)cc1)CC2	18µM*	u	u	46	u	12µM*
C=CCn1c(=O)c2ccccc2n2c(SC(C)C(=O)Nc3nc(-c4ccccc4)cs3)nnc12 (configuration not stated)	9.2µM*	3%	-5%	-18	-13%	3.7µM*
OC(CNC1CCCCC1)COCCOc1ccc(Br)cc1 (configuration not stated)	13µM*	2%	u	i	u	23µM*
CN(C)S(=O)(=O)c1ccc(NC(=O)C2CC(=O)N(Cc3ccccc3)C2)cc1 (configuration not stated)	7%	-2%	9%	6	10%	-8%
NCCCCc1ccc2ccc3cccc4ccc1c2c34	16µM*	3%	u	-28	-21%	u
Cc1ccc(S(=O)(=O)Nc2cc3c4c(c2)CCN4C(=O)CC3)cc1	-7%	-5%	0%	-1	-13%	u
COc1ccc(CC(N)c2csc(NC(=O)Nc3ccccc3C(C)(C)C)n2)cc1 (configuration not stated)	u	x	u	-52*	u	u
COc1ccc(-c2csc(NC(=S)NC(=O)/C=C/c3ccco3)n2)cc1Br	1.8µM*	-12%	3.7µM*	x	2.6µM*	3.7µM*
